Measured values: ChEMBL document CHEMBL4513216, “Probing the Open Global Health Chemical Diversity Library for Multistage-Active Starting Points for Next-Generation Antimalarials” (ACS Infect Dis, 2020)
Screen size: about 69,000 compounds; about 8,600 (12%) showed an effect of 50% or more. Only a selection was taken, and strong results are over-represented in it overall.

tested on: Plasmodium berghei; assay: Screen against P. berghei liver stage (PbLuc), transformed with Luciferase, at 10uM; assay type: functional, HepG2; details: tested at 10 uM

SMILES | INHIBITION [%]
N#CCCN(Cc1ccco1)C(=O)CN1CCCC1c1cccs1 (stereo not given) | 29.4
CCS(=O)(=O)NCCCNC1CSCCc2ccccc21 (stereo not given) | 60.9
COc1ccnc(N2CCN(C(=O)c3cccc(C#N)c3)CC2)n1 | 18.2
O=C1[C@@H]2CC[C@@H](CN(C3CCOCC3)C2)N1Cc1cscn1 | 33
Oc1ccc(N(CCc2ccccc2)CCn2cncn2)cc1 | 44
C[S+]([O-])CCNC(=O)N1CCSC2(CCCCC2)C1 (stereo not given) | 25.4
O=C(CNc1ccccc1S(=O)(=O)C(F)F)NCc1ccco1 | 33.2
N#Cc1ncn(CCS(=O)(=O)c2ccccc2)n1 | 65.4
Cc1ccc(Oc2ccc(NC(=O)NCC3CCOC3)cn2)cc1C (stereo not given) | 58.2
CC1=CCN(S(=O)(=O)c2cccc(C(=O)N3CCOCC3)c2)CC1 | 37.1
CCCC(C)CN1CCC(n2cc(CCCO)nn2)CC1 (stereo not given) | 13.7
Cc1nn(C)cc1C1=NS(=O)(=O)N(C)C(C(=O)Nc2ccc(Br)cc2)=C1 | 82.4
NC(=O)Nc1cccc(C(=O)N(Cc2ccc(F)cc2)C2CC2)c1 | 13.5
CSc1ncc(CN2C[C@@H]3CC[C@H]2CN(C2CCOCC2)C3)cn1 | 9.91
Cc1nccnc1N1Cc2cnn(Cc3ccc(F)cc3)c2C1 | 39.1
Cc1csc(CN2CCn3c(COc4cccnc4)cnc3C2C)n1 (stereo not given) | 31.2
Cc1nc(C)n(C2CCCN(C(=O)c3ccc(F)c(F)c3)C2)n1 (stereo not given) | 6.333
CC(C)n1cnnc1SCCN(C)c1ccccc1 | -34.8
CCS(=O)(=O)N1CCc2ccc(NC(=O)Nc3cccc(F)c3)cc21 | 91.4
O=C(NC1CCCC1)[C@@H]1C[C@@H]2CCN(Cc3ccoc3)C[C@H]2O1 | 54.8
COc1cccc(OCC2CCCN(C(=O)CCn3ccnc3)C2)c1 (stereo not given) | 82.2
COc1ccc(-c2cn3c(n2)CO[C@@H](CNCc2nccn2C)C3)cc1 | 16.2
COCC(=O)N1CCN(CC2CC2)c2ncccc2C1 | -18.6
CCN(CCCNC(=O)c1ccc(C)[nH]c1=O)S(C)(=O)=O | 61
COCC1CN(C(=O)Cc2ccccn2)Cc2c1cnn2CC1CC1 (stereo not given) | 15.9
CC(Cn1cccn1)NCc1csc(-c2ncccn2)n1 (stereo not given) | -29.1
O=C(c1ccc(O)cc1)N1C[C@@H]2CCN(c3cccnc3)C[C@@H]2C1 | 46.2
COC(=O)c1cccn1C1CCN(Cc2cccnc2)CC1 | 11.6

SMILES | INHIBITION [%]
CCn1c(C)nnc1SCCNc1cc(OC)ncn1 | 22.1
Cc1cc(NC(=O)CN2CCCC2c2noc(C(C)C)n2)n(C)n1 (stereo not given) | 6.81
Cc1cc(C)n2c(CNCCNc3ccccc3)cnc2n1 | -35.2
CCN(CC)CCNCc1cc(O)c2cc(C)ccc2n1 | 16.3
CN(C)C(=O)N1CC[C@@H](O)[C@@H]1Cc1ccccc1 | -14.7
CCc1cccc(-n2nnc(C(=O)O)c2-c2ccncc2)c1 | 45.8
CCS(=O)(=O)N1CCC(C(=O)NC(Cc2ccsc2)c2nccs2)CC1 (stereo not given) | 59
COc1ccc2nnc(CCCC(=O)NCCc3ccncc3)n2n1 | 32.2
CCS(=O)(=O)CC(=O)NC(C)c1ccc(OCCC(C)C)cc1 (stereo not given) | 15.4
NS(=O)(=O)CCNC(=O)C1(c2ccccc2)CC1 | 19.6
Cc1nc[nH]c1CN1CCCC12CCN(c1nc3ccccc3s1)CC2 | 76.6
COc1cccc(NC(=O)NC2(c3noc(CN(C)C)n3)CCCC2)c1 | 16.2
CCOc1ccnc(N2CCCN(c3nc(C4CC4)ns3)CC2)n1 | -75.5
CCCS(=O)(=O)NC1CCc2c(ccc(=O)n2CC2CC2)C1 (stereo not given) | 43.9
Cc1ccccc1CNC(=O)Cn1ncc2c1c(C)nn2C | 21.7
Cc1cncnc1C1CCN(C(=O)CN(C)C)CC1 | -15.1
O=c1c(NCc2ccco2)c(NCC(O)CN2CCOCC2)c1=O (stereo not given) | 48.9
Cc1ccccc1N1CCCN(CC2(O)CCCNC2)CC1 (stereo not given) | 39.9
CN(Cc1ccco1)Cc1ccccc1CNC(=O)c1cnccn1 | 63.3
O=C(C1CCCC1)N1CCCC([C@@H]2C[C@H](C(F)F)n3ncnc3N2)C1 (stereo not given in full) | 0.788
CC(C)Nc1nc2c(c(NC3CC3)n1)CN(C(=O)c1ccncc1)CC2 | 5.36
Cc1ccccc1CNC(=O)N1CCC(n2cncn2)CC1 | 4.52
O=S1(=O)COCCN1Cc1ccc(F)c(F)c1 | 29.9
CC(C)c1cc(NCC(O)c2ccncc2)n2nccc2n1 (stereo not given) | 0.897
NC(=O)c1csc(N2C[C@@H](CN3CCC(O)CC3)[C@@H](CO)C2)n1 | 19.6
Cc1cc(C(F)(F)F)nc(C2(C)CCCN2CC(N)=O)n1 (stereo not given) | 14.385
COc1ncc(-c2c(C#N)c(N)nc3c2CCc2[nH]ccc2-3)cn1 | 39.05
